Reference: PubChem BioAssay (NCI)
This is part of a sample that, as a whole, favours compounds with a hit. Of some 79,000 tested, about 15% had one in any assay. Active and inactive are the calls of the source. No stated cut-off is given here; in the data, active means growth inhibition above about 70%; inactive means the rest.

Columns and labels:
[1] = NCI Yeast Anticancer Drug Screen. Data for the rad52 strain (AID 147);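 further: 0% = growth of vehicle-treated control cultures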; settings: S. cerevisiae rad52 mutant growth inhibition, stronger effect = higher value
In short: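 The repair-mutant yeast strain was incubated with compounds, then growth was read and inhibition derived relative to vehicle.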

[2] = NCI Yeast Anticancer Drug Screen. Data for the wt1 strain (AID 149);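 further: 0% = growth of vehicle-treated wt1 cultures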; settings: S. cerevisiae wt1 strain (SPY 50644) growth inhibition, stronger effect = higher value
In short: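 Vehicle-normalised growth inhibition; strain wt1; compound exposure.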

[3] = NCI Yeast Anticancer Drug Screen. Data for the rad50EPP+ strain (AID 151);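 further: 0% = growth of vehicle-treated control cultures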; settings: S. cerevisiae rad50 mutant strain, stronger effect = higher value
In short: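 Vehicle-normalised growth inhibition; rad50EPP+ yeast strain, altered in DNA damage repair, compound-treated.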

[4] = NCI Yeast Anticancer Drug Screen. Data for the mgt1 strain (AID 153); settings: S. cerevisiae mgt1 mutant growth inhibition, stronger effect = higher value
In short: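 Vehicle-normalized growth inhibition is determined in mgt1 yeast, a strain selected for a defined alteration in DNA repair or cell cycle control.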

[5] = NCI Yeast Anticancer Drug Screen. Data for the rad50 strain (AID 155);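 further: 0% = growth of vehicle-only cultures of the same strain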; settings: S. cerevisiae rad50 strain growth inhibition, stronger effect = higher value
In short: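 A DNA repair-deficient yeast mutant serves as the test organism; compound-induced growth inhibition is calculated against vehicle-treated cells.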

[6] = NCI Yeast Anticancer Drug Screen. Data for the mec2-1 strain (AID 157); settings: S. cerevisiae mec2-1 strain, stronger effect = higher value
In short: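 Mutant yeast (mec2-1) grown with compound; growth inhibition relative to vehicle control reported.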

[7] = NCI Yeast Anticancer Drug Screen. Data for the rad14 strain (AID 159);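 further: 0% = growth of vehicle-treated control cultures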; settings: S. cerevisiae rad14 strain growth inhibition, stronger effect = higher value
In short: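 Vehicle-treated cultures served as the baseline for growth inhibition of a DNA repair-mutant yeast strain exposed to each compound.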

[8] = NCI Yeast Anticancer Drug Screen. Data for the sgs1 mgt1 strain (AID 161);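 further: 0% = growth of cultures given vehicle only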; settings: S. cerevisiae sgs1 mgt1 strain, stronger effect = higher value
In short: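 Growth of a repair-deficient yeast mutant was monitored after compound treatment and expressed as inhibition relative to vehicle-treated cultures.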

[9] = NCI Yeast Anticancer Drug Screen. Data for the CLN2oe strain (AID 163);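 further: 0% = growth of vehicle-only control cultures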; settings: S. cerevisiae CLN2oe strain, stronger effect = higher value
In short: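 Compounds are applied to yeast harbouring a defined cell-cycle control change; reduced growth compared with vehicle-treated controls gives the value.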

[10] = NCI Yeast Anticancer Drug Screen. Data for the cln2 rad14 strain (AID 165);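 further: 0% = growth equal to vehicle treated cultures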; settings: S. cerevisiae cln2 rad14 strain, stronger effect = higher value
In short: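 Readout is yeast growth inhibition versus vehicle-treated controls, using a strain with cln2 and rad14 alterations exposed to compound.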

[11] = NCI Yeast Anticancer Drug Screen. Data for the bub3 strain (AID 167); settings: S. cerevisiae bub3 mutant strain, stronger effect = higher value
In short: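 Inhibition values come from growth of compound-treated mutant yeast normalised to vehicle-treated controls.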

[12] = NCI Yeast Anticancer Drug Screen. Data for the wt2 strain (AID 169);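 further: 0% = growth of vehicle-treated yeast cultures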; settings: S. cerevisiae wt2 strain growth inhibition, stronger effect = higher value
In short: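 Against vehicle-treated controls, the growth of yeast exposed to each compound was compared, and the inhibition was recorded.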

[13] = NCI Yeast Anticancer Drug Screen. Data for the mlh1 strain (AID 171);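 further: 0% = growth of vehicle-treated control cultures of the same strain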; settings: S. cerevisiae mlh1 strain growth inhibition, stronger effect = higher value
In short: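 Measured: yeast growth. Reference: vehicle-treated controls. Organism: strain with a defined alteration affecting DNA damage repair or cell cycle control, treated with compound.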

[14] = NCI Yeast Anticancer Drug Screen. Data for the mlh1 rad18 strain (AID 175); settings: S. cerevisiae mlh1 rad18 strain growth inhibition, stronger effect = higher value
In short: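 Genetically defined yeast (DNA repair-deficient) exposed to compounds; growth inhibition determined relative to vehicle.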

[15] = NCI Yeast Anticancer Drug Screen. Data for the rad18 strain (AID 177); settings: S. cerevisiae rad18 mutant growth inhibition, stronger effect = higher value
In short: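 Vehicle-treated cultures served as the baseline for scoring compound-induced growth inhibition in DNA-repair-mutant yeast.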

[16] = at 5.0 µM (retest, dose inferred, filed as 0.5)
[17] = at 50.0 µM (retest, dose inferred, filed as 5.0)

Measured: growth inhibition

CC1=C[C@H]2O[C@@H]3C[C@H]4OC(=O)/C=C\C=C\C(C(C)O)OCC(O)C(C)CC(=O)OC[C@@]2(C[C@@H]1O)[C@]4(C)[C@@]31CO1 (stereo partly drawn)
active: [1]; at 11.0 µM 91% | [1]; at 33.0 µM 97% | [1]; at 100.0 µM 97% | [2]; at 11.0 µM 93% | [2]; at 33.0 µM 98% | [2]; at 100.0 µM 98% | [4]; at 11.0 µM 92% | [4]; at 33.0 µM 97% | [4]; at 100.0 µM 97% | [5]; at 11.0 µM 92% | [5]; at 33.0 µM 97% | [5]; [17] 98% | [5]; at 50.0 µM 91.1% | [5]; at 100.0 µM 97% | [6]; at 11.0 µM 88% | [6]; at 33.0 µM 97% | [6]; [17] 98% | [6]; at 50.0 µM 92.2% | [6]; at 100.0 µM 97% | [7]; at 11.0 µM 93% | [7]; at 33.0 µM 97% | [7]; at 100.0 µM 97% | [8]; at 50.0 µM 92.2% | [9]; at 11.0 µM 91% | [9]; at 33.0 µM 97% | [10]; at 50.0 µM 91.4% | [11]; at 11.0 µM 89% | [11]; at 33.0 µM 97% | [11]; at 50.0 µM 90.8% | [11]; at 100.0 µM 97% | [12]; at 11.0 µM 78% | [12]; at 33.0 µM 98% | [12]; at 100.0 µM 98% | [13]; at 11.0 µM 89% | [13]; at 33.0 µM 97% | [13]; at 100.0 µM 97% | [14]; [17] 98% | [14]; at 50.0 µM 89.7% | [15]; at 11.0 µM 91% | [15]; at 33.0 µM 96% | [15]; at 100.0 µM 96%
inactive: [1]; at 1.2 µM -21% | [1]; at 3.7 µM 2% | [2]; at 1.2 µM -13% | [2]; at 3.7 µM 24% | [3]; at 1.2 µM -29% | [3]; at 3.7 µM -43% | [3]; at 11.0 µM -31% | [3]; at 33.0 µM -46% | [3]; at 100.0 µM -55% | [4]; at 1.2 µM -54% | [4]; at 3.7 µM -7% | [5]; at 1.2 µM -23% | [5]; at 3.7 µM 17% | [5]; [16] 41% | [6]; at 1.2 µM -60% | [6]; at 3.7 µM -3% | [6]; [16] 40% | [7]; at 1.2 µM -14% | [7]; at 3.7 µM 25% | [8]; [16] 7% | [8]; [17] 12% | [9]; at 1.2 µM 13% | [9]; at 3.7 µM 24% | [9]; at 100.0 µM 18% | [10]; [16] 18% | [10]; [17] -18% | [11]; at 1.2 µM -46% | [11]; at 3.7 µM 4% | [11]; [16] 4% | [11]; [17] -8% | [12]; at 1.2 µM -12% | [12]; at 3.7 µM 8% | [13]; at 1.2 µM -73% | [13]; at 3.7 µM 3% | [14]; [16] 68% | [15]; at 1.2 µM -64% | [15]; at 3.7 µM -15%
